FBW7 activator: activators of human E3 ligase FBW7. AlphaScreen FBW7–phospho-cyclin E peptide binding, activator screen. normalized activity (activation), % at 26.1 µM. 650,000 compounds, 0.13% hits. AID 1259310; in the data active = normalized activity above about 1.9%;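 also: purified mutant Fbw7 with reduced substrate affinity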
GPR151 activ: human GPR151 activation. Q8TDV0. PathHunter beta-arrestin GPR151 cells, luminescence. activation, % at 11.2 µM. 650,000 compounds, 1% hits. AID 1508602; in the data active = activation above about 4.9%;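 also: 0% = median of compound wells and 100% = cells with positive control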
Target sequence (Q8TDV0 whole entry, looked up): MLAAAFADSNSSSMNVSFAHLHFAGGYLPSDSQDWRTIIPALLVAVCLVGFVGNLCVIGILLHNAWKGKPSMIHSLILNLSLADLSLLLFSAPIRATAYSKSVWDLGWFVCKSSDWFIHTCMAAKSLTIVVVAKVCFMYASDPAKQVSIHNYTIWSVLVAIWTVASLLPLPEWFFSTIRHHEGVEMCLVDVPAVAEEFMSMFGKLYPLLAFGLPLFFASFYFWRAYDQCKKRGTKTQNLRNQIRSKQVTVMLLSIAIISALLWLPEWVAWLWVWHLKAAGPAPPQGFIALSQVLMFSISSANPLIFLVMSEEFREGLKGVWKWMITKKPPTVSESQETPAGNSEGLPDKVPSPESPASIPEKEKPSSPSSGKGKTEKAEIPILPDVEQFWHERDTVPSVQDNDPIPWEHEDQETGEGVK
TEAD-YAP block: TEAD-YAP interaction inhibition. HEK-TIYL cells, TEAD-Gal4/YAP UAS-luciferase luminescence. inhibition, % at 9.12 µM. 640,000 compounds, 1.4% hits. AID 1259422; in the data active = inhibition above about 32%;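 also: 0% = median of test compound wells and 100% = reference inhibitor wells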
MITF primary: blocks human microphthalmia-associated transcription factor | AlphaScreen MITF homodimerization, bead proximity signal | inhibition, % at 2.6 µM | 650,000 compounds, 0.91% hits; in the data active = inhibition above about 50%;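 also: 0% = vehicle wells with protein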
GPR151 conf act: human GPR151 activation, confirmation screen | 6,700 tested, under 10 active | GPR151 PathHunter beta-arrestin cells, luminescence, 90 min; % of EA-reagent control over plate median | activation, % at 11.2 µM | shares compounds with GPR151 activ;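 active = mean percent activation across replicates above the confirmation screen cutoff of 4.91%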
GPR119 ag: counter-screen for GPR151 activators: effect on human GPR119 | shares compounds with GPR151 activ | GPR119 PathHunter beta-arrestin cells, luminescence, 90 min; 0 = compound-well median, 100 = enzyme-acceptor control | 6,700 compounds, 0.3% hits | activation, % at 11.2 µM;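 active = mean percent activation in the counterscreen above 29.09%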;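 also: counterscreen on off-target GPR119 to flag nonselective hits from the GPR151 activator screen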
Active calls of the source: *; nt = not tested or not shown; ! = a repeat was not active. Compounds with a hit are over-represented: about 3.5% of the library has one in this group of screens.

SMILES	FBW7 activator	GPR151 activ	TEAD-YAP block	MITF primary	GPR151 conf act	GPR119 ag
NC(=O)Cn1ccn(-c2cccc(Cl)c2)c(=O)c1=O	0	8.1*	1	2	0	-8
CCOc1ncccc1C(=O)Nc1ccc2c(C)cc(=O)oc2c1	0	-1	-3	5	nt	nt
CC(=O)N1CCSc2cc(S(=O)(=O)NC3CCCCC3)ccc21	0	6.1*	14	-16	1	2
Cc1nc2nc[nH]n2c(=O)c1NC(=O)c1cncc(Br)c1	0	-1	-1	6	nt	nt
Cc1ccc(N=Cc2c(O)n(-c3ccccc3Cl)c(=O)[nH]c2=O)cc1	0	3	4	18	nt	nt
CCCNC(=O)CCn1nc(-c2ccc(C)cc2)c2ccccc2c1=O	0	0	2	17	nt	nt
CC(C)(C)CN1CCN(Cc2ccc3cccc(F)c3n2)CC1CCO (stereo not drawn)	0	7.2*	-5	0	1	3
O=C(NCCO)c1ccn[nH]1	0	6.0*	11	0	0	-8
C=C(C)Cn1c(N2CCCCCC2)nc2c1c(=O)n(C)c(=O)n2C	0	0	1	-4	nt	nt
N#CCCN1CCN(c2ccc(F)cc2[N+](=O)[O-])CC1	0	5.3*	9	13	3	-11
CCOC(=O)c1cnn(-c2ccccc2)c1NC(=O)c1c(-c2ccccc2)noc1C	0	0	-1	-5	nt	nt
O=C(CCCn1nc(-c2ccccc2)c2ccccc21)NCc1ccccn1	0	7.6*	3	7	0	-7
CCc1cccc(C)c1NC(=O)Cn1cnc2c(cnn2-c2ccc(OC)cc2)c1=O	0	6.9*	4	14	0	7
COc1ccc(C(=O)N2CCNC(=O)C2CC(=O)Nc2ccc(C)c(C)c2)cc1 (stereo not drawn)	0	5.6*	10	13	1	-6
Cn1c(=O)c2c(nc(SCC(=O)N(Cc3ccccc3)C(C)(C)C)n2C)n(C)c1=O	0	1	-10	-9	nt	nt
Cc1cccc(Nc2nc3nonc3n3cnnc23)c1C	0	5.8*	-2	-3	1	6
O=C(Cc1cn(-c2ccc(Nc3cnccn3)nn2)c2ccccc12)NCCOc1ccccc1	0	6.2*	10	7	-1	-6
O=C1CCCCc2sccc2N1	0	6.4*	1	-2	1	-4
O=C(CNCc1cccnc1)Nc1ccc(OC(F)(F)F)cc1	0	-1	1	-8	nt	nt
COc1ccc(CSCc2ccccc2)cc1C(=O)O	0	-2	6	1	nt	nt
Cc1c(O)ccc(C(=O)CN2CCN(c3ccccc3F)CC2)c1O	0	5.0*	3	-1	1	1
CC(=O)c1cccc(CN2CCCC(CNC(=O)c3cccs3)C2)c1 (stereo not drawn)	0	10*	3	-2	0	-14
COc1ccc(/C=C2/C(=O)NN(c3ccc(Br)cc3)C2=O)cc1[N+](=O)[O-]	0	0	2	-5	nt	nt
Fc1cccc(-c2cc3nc4c(c(N5CCOCC5)n3n2)CCC4)c1	0	6.7*	0	7	2	9
CC(C)CCN1CC[C@@H]2[C@H](CCCN2C(=O)c2cnccn2)C1	0	-1	0	-4	nt	nt
SMILES	FBW7 activator	GPR151 activ	TEAD-YAP block	MITF primary	GPR151 conf act	GPR119 ag
CC(=O)CC(O)(c1ccccc1)C(F)(F)C(F)F (stereo not drawn)	0	1	-14	5	nt	nt
CCN1CCN(c2ncnc3c2cnn3-c2ccc(Cl)cc2)CC1	0	0	-58	5	nt	nt
CN(C)CCCN1c2ccccc2CCc2ccc(Cl)cc21	0	10*!	0	17	0	-12
CN1CCC(N(C(=O)c2ccc(C(F)(F)F)cc2)C2CCN(C)CC2)CC1	0	6.2*	-7	-4	-1	-12
O=C1CC(N2CCN(c3ccc(Cl)cc3)CC2)C(=O)N1c1ccccc1F (stereo not drawn)	0	-1	8	2	nt	nt
O=C(COc1ccc(Cl)cc1Cl)Nc1cc(-c2ccccc2)nn1CCO	0	5.9*	4	4	0	10
COc1ccc(/C=C/C(=O)Nc2cccc(C)c2C)cc1S(=O)(=O)N1CCOCC1	0	1	-7	2	nt	nt
CCN(CC(=O)Nc1ccc(OC)cc1)CC(=O)NC(C)(C)C	0	-1	-2	9	nt	nt
CCSC(=N)N	0	7.1*!	12	-5	0	4
CCN1CCN(c2ncnc3sc(C(=O)Nc4cnc5ccccc5c4)c(C)c23)CC1	0	5.3*	-18	9	0	12
COc1cccc(NC(=S)Nc2ccccc2OC)c1	0	13*	-8	16	1	-1
Cc1ccc2c(c1)CN(CCNC(=O)CCc1ccc(=O)[nH]n1)CC(C)O2 (stereo not drawn)	0	5.3*	-6	-7	0	0
Cc1occc1-c1nnc(SCC(=O)NNC(=O)COc2ccc(Cl)cc2)n1C	0	0	16	-1	nt	nt
CCN(C(=O)c1cc(OC)c(OC)c(OC)c1)c1ccccc1C	0	-2	0	10	nt	nt
COc1ccccc1C(=O)Nc1ccc2nc(SCC(=O)N3CCc4ccccc43)sc2c1	0	0	-6	3	nt	nt
CCN1CCSc2ccc(C(=O)NCC3CCCO3)cc21 (stereo not drawn)	0	8.1*	-5	6	-1	-6
CCN(CC)S(=O)(=O)c1cc(NS(=O)(=O)c2ccccc2C(=O)OC)ccc1C	0	2	0	4	nt	nt
Cn1c(=O)c2c(nc(N3CCCCCC3)n2CCc2ccccc2)n(C)c1=O	0	5.0*	-7	-11	2	8
O=C(NCc1ccccc1)c1nn(C23CC4CC(CC(C4)C2)C3)cc1[N+](=O)[O-]	0	5.6*	7	6	-1	1
Cc1cnc(Nc2ccc(-n3ccnc3)cc2)nc1NCCN(C(C)C)C(C)C	0	7.0*	-1	-3	0	-1
O=C(NCc1ccc2c(c1)OCO2)C1CC2CCCN2C12C(=O)Nc1ccccc12 (stereo not drawn)	0	5.1*	3	-8	0	3
CCCCC(C(=O)Nc1cccc(C)c1)N1C(=O)c2cc(Cl)c(Cl)cc2C1=O (stereo not drawn)	0	8.3*	-2	22	1	12
Cc1ccc(OCC(=O)Nc2ccc(-c3nc4ccc(C)cc4s3)cc2)cc1	0	0	-17	6	nt	nt

Assay outcomes: PubChem, The Scripps Research Institute Molecular Screening Center
